The source made the active and inactive calls.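 Rule for the calls, unless noted: active = inhibition of the reporter signal at or above 50%; inactive = inhibition below 50%.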
Columns and labels:
[1] = inhibitors of TNFa-induced NFkB p65 translocation, primary screen, imaging, HUVEC, MLSMR starter and 10KST1 sets (AID 438;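 active = inhibition above 20% together with a positive visual image hit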;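 note: compound added about 3h40 before a 20 min TNFalpha stimulation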;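 for inhibition: signal is the nuclear over cytoplasmic p65 intensity ratio per well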); conditions: HUVEC TNFa-induced p65 nuclear translocation; cell count: measured here: nuclei count (cytotoxicity indicator), at 2.08 µM; inhibition: at 2 µM, stronger effect = higher value, 0% TNFa-plus-vehicle, 100% no-TNFa wells
[2] = inhibitors of mutant huntingtin aggregation, primary screen, imaging, exon1htt(103Q)mCFP cells, high-content imaging (AID 483;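 active = visual image review flags a hit and inhibition of aggregation exceeds 20%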;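 note: compound exposure lasted 3 days before fixation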;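 for nuclei count: percent of the per-plate median nuclei count of sample wells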); conditions: exon1htt(103Q)mCFP cell line, aggregate imaging, at 2 µM; inhibition of aggregation: stronger effect = higher value; nuclei count: measured here: cell count, toxicity
[3] = inhibitors of E-selectin induction by TNFa, primary screen, imaging, HUVEC, immunofluorescence, MLSMR starter and 10KST1 sets (AID 487;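 active = visually confirmed hit in the image check and inhibition above 20%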;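 for inhibition: signal is fraction of cell area covered by stained E-selectin grains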;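 for nuclei count: 100% = median nuclei count of all wells on the same plate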); conditions: HUVEC TNFalpha-induced E-selectin immunofluorescence imaging, at 2 µM; inhibition: stronger effect = higher value; nuclei count: measured here: cell number, toxicity
[4] = molecular target: Voltage-gated potassium channel subunit beta-2 (Rattus norvegicus) (UniProt P62483); assay: KvBeta enzyme negative modulators, primary screen, biochemical, NADPH fluorescence (AID 622;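 active = fluorescence slope higher than the sample average by over 3 SD, cut at about -0.22 in these data, passing the limit was not always enough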;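 note: slope of raw intensity against log time taken from 70 to 1610 s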); conditions: recombinant KvBeta, 4-cyanobenzaldehyde reduction, at 10 µM, stronger effect = higher value
Sequence of Voltage-gated potassium channel subunit beta-2 (Rattus norvegicus) (P62483 whole entry, looked up): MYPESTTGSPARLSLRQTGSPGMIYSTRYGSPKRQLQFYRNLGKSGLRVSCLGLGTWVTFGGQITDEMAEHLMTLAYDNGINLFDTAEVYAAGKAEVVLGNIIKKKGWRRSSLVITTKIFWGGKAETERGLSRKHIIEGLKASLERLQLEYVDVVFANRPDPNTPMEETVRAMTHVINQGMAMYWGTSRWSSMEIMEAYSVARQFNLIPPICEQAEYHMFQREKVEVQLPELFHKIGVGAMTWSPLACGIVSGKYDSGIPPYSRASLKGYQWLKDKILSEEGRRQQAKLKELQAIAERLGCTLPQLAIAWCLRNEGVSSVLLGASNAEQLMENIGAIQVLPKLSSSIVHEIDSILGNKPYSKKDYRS

[5] = molecular target: Voltage-gated potassium channel subunit beta-2 (Rattus norvegicus) (UniProt P62483); assay: KvBeta positive modulators, primary screen, biochemical, NADPH fluorescence (AID 623;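 active = NADPH fluorescence slope more negative than the mean of all samples by about 3 SD, 99.7% confidence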;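 note: fluorescence intensity change per second fitted from 20 to 320 s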); conditions: Recombinant KvBeta, NADPH fluorescence decrease slope, 10 min; at 10 µM; stronger effect = lower value
[6] = molecular target: Alpha-2C adrenergic receptor (Homo sapiens) (UniProt P18825); assay: modulators of alpha2C/GIRK thallium flux, primary screen, cell-based, HEK293 alpha2C/GIRK1/2 (AID 624;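 active = fluorescence slope after compound addition differing from the mean of all screened samples at 99.7% confidence, in either direction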;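 note: slope of fluorescence ratio to pre-addition baseline per second over 15 to 24 s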); conditions: thallium flux BTC fluorescence, at 10 µM, actives lie on both sides
Sequence of Alpha-2C adrenergic receptor (Homo sapiens) (P18825 whole entry, looked up): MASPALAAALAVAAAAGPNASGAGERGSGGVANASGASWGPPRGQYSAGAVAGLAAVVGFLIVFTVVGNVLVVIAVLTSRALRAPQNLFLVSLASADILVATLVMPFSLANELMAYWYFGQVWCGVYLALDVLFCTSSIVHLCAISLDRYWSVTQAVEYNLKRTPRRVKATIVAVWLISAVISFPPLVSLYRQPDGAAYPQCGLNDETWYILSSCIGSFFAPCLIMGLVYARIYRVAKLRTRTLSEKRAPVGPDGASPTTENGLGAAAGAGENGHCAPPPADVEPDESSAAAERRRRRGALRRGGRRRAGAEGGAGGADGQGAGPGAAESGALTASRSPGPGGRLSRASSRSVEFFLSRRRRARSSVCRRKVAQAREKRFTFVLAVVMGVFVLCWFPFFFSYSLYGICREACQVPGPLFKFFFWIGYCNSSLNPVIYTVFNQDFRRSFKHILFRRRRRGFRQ

[7] = inhibitors of Sendai virus-induced IRF3 signaling, primary screen, TLR/RLR signaling modifier project, cell-based, Sendai virus stimulus, luciferase, 10K MLSCN set (AID 602276;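 active = inhibition at or above 50% at 10 µM; inactive = inhibition below 50%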;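 note: firefly luciferase from ISG56 promoter only with Renilla not read in this screen; 0% = Sendai virus plus DMSO and 100% = medium plus DMSO without virus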); conditions: HEK293 RL24 IRF3 luciferase reporter, at 10 µM, stronger effect = higher value
[8] = inhibitors of poly I:C-induced TLR3 signaling, primary screen, cell-based, poly I:C stimulus, luciferase, 10K MLSCN set (AID 602277); conditions: HEK293-TLR3 RL24 IRF3 luciferase reporter, at 10 µM, stronger effect = higher value

SMILES	cell count [1]	inhibition [1]	inhibition of aggregation [2]	nuclei count [2]	inhibition [3]	nuclei count [3]	fluorescence slope [4]	NADPH fluorescence slope [5]	slope [6]	inhibition [7]	inhibition [8]
CC(C)N1C(=O)C2C(C(=O)NC3CCCCC3)C3C=CC2(O3)C1C(=O)NC1CCCC1 (stereo not given)	371	4.3% (inactive)	23% (inactive)	101%	-58.1% (inactive)	101%	-0.366 (inactive)	3.1e-05 (inactive)	0.00675 (inactive)	8.4% (inactive)	18.1% (inactive)
CCOC(=O)c1cccnc1SCC(=O)NC(C)CC (stereo not given)	689	-22.4% (inactive)	23.4% (inactive)	99.8%	-54.6% (inactive)	119%	-0.469 (inactive)	-0.0001 (inactive)	0.006 (inactive)	7.9% (inactive)	17.7% (inactive)
c1coc(Cn2nnnc2CN2CCN(C3CCCC3)CC2)c1	530	-15.6% (inactive)	-2.8% (inactive)	96.9%	-1.8% (inactive)	107%	-0.408 (inactive)	2.2e-05 (inactive)	0.00537 (inactive)	-7.52% (inactive)	12.8% (inactive)
COc1ccc(-c2nc3c(n2O)CCC/C3=N\O)cc1	319	-8% (inactive)	0.2% (inactive)	98.1%	-2.4% (inactive)	113%	-0.413 (inactive)	-7.6e-05 (inactive)	0.00746 (inactive)	-16.5% (inactive)	-26.8% (inactive)
COc1ccc(-c2nc3c(c(=O)n(C)c(=O)n3C)n2CC2CC(c3ccccc3)=NO2)cc1OC (stereo not given)	233	-3.2% (inactive)	5.3% (inactive)	87.9%	-3.5% (inactive)	86.7%	-0.587 (inactive)	-2.7e-05 (inactive)	0.00673 (inactive)	29.6% (inactive)	30.8% (inactive)
O=C(CSc1nnc(CNC(=O)c2c(F)cccc2Cl)o1)c1ccccc1	672	-19.6% (inactive)	40.1% (active)	100%	-111% (inactive)	123%	-0.406 (inactive)	-5.2e-05 (inactive)	0.00534 (inactive)	3.28% (inactive)	18.3% (inactive)
O=C(CCN1CCc2ccccc2C1)Nc1ccc2c(c1)OCO2	413	2.9% (inactive)	14.5% (inactive)	96.1%	-84.4% (inactive)	110%	-0.542 (inactive)	-1.3e-05 (inactive)	0.00425 (inactive)	6.95% (inactive)	14.1% (inactive)
Cc1nn(-c2ccccc2)c(C)c1/C=N/O	739	-3.9% (inactive)	-3.1% (inactive)	93.7%	25% (inactive)	94.2%	-0.446 (inactive)	2.9e-05 (inactive)	0.00603 (inactive)	-8.9% (inactive)	-14.8% (inactive)
COc1cccc(-c2cc(C(=O)N3CCCCCC3)no2)c1	519	-11.6% (inactive)	-8.6% (inactive)	82.4%	-44.3% (inactive)	116%	-0.522 (inactive)	-3.5e-05 (inactive)	0.00692 (inactive)	-24.6% (inactive)	-141% (inactive)
COc1cccc(NC(=O)C2CCCN(S(=O)(=O)c3cccc4cccnc34)C2)c1 (stereo not given)	604	-1.7% (inactive)	25.4% (inactive)	90.7%	-62.8% (inactive)	106%	-0.559 (inactive)	-2e-05 (inactive)	0.00606 (inactive)	2% (inactive)	23.1% (inactive)
CCCCCCC1/C(=N/O)CCC1C(=O)OC (stereo not given)	656	-7.7% (inactive)	7.3% (inactive)	91.2%	-54.1% (inactive)	127%	-0.614 (inactive)	-8.9e-06 (inactive)	0.00642 (inactive)	0.917% (inactive)	10.1% (inactive)
CCC(c1nnnn1C(C)(C)C)N1CCN(C2CCCC2)CC1 (stereo not given)	450	1.3% (inactive)	-7.5% (inactive)	124%	-46.6% (inactive)	128%	-0.634 (inactive)	-1.4e-05 (inactive)	0.00353 (inactive)	16.1% (inactive)	9.37% (inactive)
Cc1nn(CC(O)Cn2c3c(c4ccccc42)CCN(C)C3=O)c(C)c1Br (stereo not given)	363	-4.7% (inactive)	10.5% (inactive)	101%	45.5% (inactive)	75.2%	-0.427 (inactive)	-3e-05 (inactive)	0.00532 (inactive)	21.6% (inactive)	21.9% (inactive)
CCOC(=O)c1c(NC(=O)COC(=O)c2c(C)noc2C)sc2c1CCC2	231	7.8% (inactive)	29.9% (inactive)	103%	-101% (inactive)	109%	-0.472 (inactive)	-1.1e-05 (inactive)	0.0054 (inactive)	14.6% (inactive)	21.3% (inactive)
O=C(CCCCCn1c(=S)[nH]c2cc3c(cc2c1=O)OCO3)N1CCN(Cc2ccccc2)CC1	494	3% (inactive)	-11.1% (inactive)	100%	-25.7% (inactive)	113%	-0.476 (inactive)	1.3e-05 (inactive)	0.00605 (inactive)	-5.45% (inactive)	15.2% (inactive)
O=C(CSc1nnc(CNC(=O)c2cccs2)o1)Nc1cccc(C(F)(F)F)c1	262	3.8% (inactive)	-12.8% (inactive)	78.7%	-14.2% (inactive)	111%	-0.379 (inactive)	-5.5e-05 (inactive)	0.00592 (inactive)	6.93% (inactive)	19.8% (inactive)
COc1ccccc1C(=O)N1CCN(C(=O)COc2cccc(C)c2)CC1	430	-5.5% (inactive)	11.7% (inactive)	94.2%	-52.5% (inactive)	102%	-0.288 (inactive)	-5.4e-05 (inactive)	0.00401 (inactive)	14% (inactive)	23.5% (inactive)
Cn1c(=O)n(CC(=O)OCc2ccccc2)c(=O)c2c1nc1n2CCCN1C1CCCCC1	376	3.2% (inactive)	0.2% (inactive)	82.9%	25.3% (inactive)	92%	-0.479 (inactive)	-1.8e-05 (inactive)	0.00618 (inactive)	-2.49% (inactive)	17.2% (inactive)
Cc1cccc2cc(CN(CCCO)C(=O)Nc3ccc(Cl)cc3)c(=O)[nH]c12	402	5.6% (inactive)	-13% (inactive)	117%	-307% (inactive)	156%	-0.646 (inactive)	1e-05 (inactive)	0.00902 (inactive)	12.2% (inactive)	-2.7% (inactive)
Cc1cc(C)n(-c2nc3c(c(=O)n(Cc4ccc(Cl)c(Cl)c4)c(=O)n3C)n2C)n1	404	-1.4% (inactive)	1.2% (inactive)	105%	-8.9% (inactive)	115%	-0.6 (inactive)	-1.8e-05 (inactive)	0.00595 (inactive)	4.56% (inactive)	21.6% (inactive)
Cc1nc(CCNC(=O)c2ccccc2)cs1	347	-6% (inactive)	4.7% (inactive)	102%	-51.1% (inactive)	127%	-0.486 (inactive)	9.5e-06 (inactive)	0.00492 (inactive)	9.26% (inactive)	-2.39% (inactive)
CCOC(=O)C1CCCN(c2c(NCc3ccco3)c(=O)c2=O)C1 (stereo not given)	614	-7.3% (inactive)	-5.7% (inactive)	99.7%	-52.6% (inactive)	128%	-0.531 (inactive)	-1.5e-05 (inactive)	0.00732 (inactive)	-5.89% (inactive)	16.5% (inactive)
COc1cc(NC(=O)CN(c2cc(C)cc(C)c2)S(=O)(=O)c2c(C)noc2C)cc(OC)c1	541	2.3% (inactive)	-25% (inactive)	80.6%	-42.2% (inactive)	118%	-0.619 (inactive)	2.8e-05 (inactive)	0.00758 (inactive)	18.7% (inactive)	19.5% (inactive)
CCOC(=O)c1ccc(N2C(=O)CC(N3CCN(C/C=C/c4ccccc4)CC3)C2=O)cc1 (stereo not given)	375	-4.9% (inactive)	-10.3% (inactive)	103%	-52.6% (inactive)	125%	-0.39 (inactive)	1.2e-05 (inactive)	0.008 (inactive)	9.04% (inactive)	16.7% (inactive)
NC(=O)c1ccccc1NC(=O)CCCN1C(=O)CCC1=O	567	-1.8% (inactive)	-7.8% (inactive)	104%	-30.7% (inactive)	92.1%	-0.601 (inactive)	-1.2e-05 (inactive)	0.00648 (inactive)	2.16% (inactive)	13.3% (inactive)
